Screening results (PubChem)
Only some compounds are listed: those with a hit (about 9% of all), similar ones and a draw of the others.
Luc counter: Kinase-Glo luciferase inhibition (counter-screen). actives 0.28% (n = 200,000). Kinase-Glo luciferase, ATP luminescence, 8 min. Q27757. Potency, µM (highest dose often 38.3 µM), actives largely listed as inhibitors; also: nearly all actives have a fitted effect of over 60% in size
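Inhibition of Kinase-Glo luciferase light generation was assessed at 10 uM ATP in pH 7.2 imidazole buffer, with luminescence measured after eight minutes at ambient temperature.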
HPGD block: blocks human HPGD enzyme activity; P15428; actives 4.3% (n = 150,000); Potency, µM, actives largely listed as inhibitors; AID 894; purified HPGD, NADH fluorescence kinetic, PGE2 substrate; active = well fitted inhibition curve with a large enough effect, not every such curve was filed as active; inconclusive = small, poorly fitted or top-dose-only effect, or another doubt; inactive = no such curve, though single readings can be large or run the other way
Target sequence (P15428 whole entry, looked up): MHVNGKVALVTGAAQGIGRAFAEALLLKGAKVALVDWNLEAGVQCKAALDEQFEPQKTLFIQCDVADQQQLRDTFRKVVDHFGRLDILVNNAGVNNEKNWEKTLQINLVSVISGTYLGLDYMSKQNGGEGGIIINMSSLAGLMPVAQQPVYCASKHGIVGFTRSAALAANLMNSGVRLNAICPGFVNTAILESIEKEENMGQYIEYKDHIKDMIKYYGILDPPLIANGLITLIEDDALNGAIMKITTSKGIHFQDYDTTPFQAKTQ
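20 nM HPGD preincubated 15 min at room temperature with compound in 50 mM Tris-HCl pH 8, 0.01% Tween 20. Started with 1 mM NAD+ and 30 uM prostaglandin E2; NADH fluorescence (360/450 nm) read 5 times over 30-s intervals, last minus first.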
ALDH1A1 inh: ALDH1A1 (human) enzyme inhibition | Potency, µM (top dose mostly 75.3 µM), hits mostly inhibitors | Purified ALDH1A1, NADH fluorescence, propionaldehyde substrate | actives 7.3% (n = 220,000); active = well fitted inhibition curve with a large enough effect, not every such curve was filed as active; inconclusive = small, poorly fitted or top-dose-only effect, or another doubt; inactive = no such curve, though single readings can be large or run the other way
Target sequence (P00352 whole entry, looked up): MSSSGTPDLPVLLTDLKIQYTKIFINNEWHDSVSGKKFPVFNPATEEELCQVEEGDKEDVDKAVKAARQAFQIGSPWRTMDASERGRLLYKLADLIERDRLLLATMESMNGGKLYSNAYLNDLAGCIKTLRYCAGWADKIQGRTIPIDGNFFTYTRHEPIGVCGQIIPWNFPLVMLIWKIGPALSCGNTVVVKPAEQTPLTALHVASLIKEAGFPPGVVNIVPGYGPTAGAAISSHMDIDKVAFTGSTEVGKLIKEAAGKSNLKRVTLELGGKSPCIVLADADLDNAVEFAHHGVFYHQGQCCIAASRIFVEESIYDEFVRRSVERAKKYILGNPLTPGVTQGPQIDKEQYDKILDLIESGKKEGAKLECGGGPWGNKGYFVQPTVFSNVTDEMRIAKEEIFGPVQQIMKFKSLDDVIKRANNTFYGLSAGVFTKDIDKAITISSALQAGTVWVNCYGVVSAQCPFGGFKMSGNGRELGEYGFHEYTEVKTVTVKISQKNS
Lamin A splicing: modulators of lamin A splicing. HeLa LMNA splicing GFP/RFP minigene ratio, 48 h. Potency, µM (highest dose often 46.1 µM), most hits filed as inhibitors. actives 0.01% (n = 200,000). AID 1487; active = well fitted inhibition curve with a large enough effect in the signal ratio, with a control signal flat, not every such curve was filed as active; inconclusive = small, poorly fitted or top-dose-only effect, or effect the other way, or a change in a side signal; the % refers to the signal ratio
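S3 HeLa stable clones carrying a lamin A-EGFP splicing minigene plus DsRed2 were seeded at 600 cells/well in Opti-MEM with 2% FBS, pin-dosed and incubated 48 h at 37°C. Acumen cytometry (488 nm) gave the GFP/RFP total-intensity ratio.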
HTT cytoprotect: protects HTT-Q103 PC12 cells, measured by ATP; PC12 HTT-Q103 induced, cytoprotection, ATP luminescence, 40 h; Potency, µM (top dose mostly 56.4 µM), hits mostly activators; actives 0.14% (n = 230,000); AID 1471; also: nearly all actives have a fitted effect of over 45% in size
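Huntington model: PC12 line, ecdysone-inducible HTTQ103 exon1–GFP, tebufenozide 100 nM. Test articles in a dose series. Endpoint luminescence from cellular ATP.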
HTT aggregate: inhibitors of mutant huntingtin aggregate formation in PC12 cells. actives 1.1% (n = 220,000). Potency, µM (doses to about 46.1 µM), usual class: inhibitors. AID 1688. PC12 HttQ103-GFP aggregates, Acumen cytometry, 40 h; also: nearly all actives have a fitted effect of over 60% in size
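Compounds (qHTS titration) were added to PC12 cells expressing an ecdysone-driven HTT exon 1 Q103–GFP fusion after induction with 100 nM tebufenozide. Aggregate formation was measured as GFP objects in cell lysates.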
Each line names hits and unclear results; the compound was inactive in the other large screens. Unless noted, calls follow the shape of the dose curve; as a rule, active = well fitted curve in the direction sought with a large enough effect; inconclusive = small, poorly fitted or top-dose-only effect, or another doubt; inactive = no such curve, though single readings can be large; an effect the other way counts as inactive or inconclusive.

COC(=O)CN1C(=O)C(O)(CC(=O)c2cccc(Br)c2)c2ccccc21 (configuration not stated)	ALDH1A1 inh 0.56µM
CCOC(=O)c1c(C)c(C(=O)Nc2ccc3c(c2)OCO3)c(C)n1C	ALDH1A1 inh inconclusive
CO[C@H]1COC(=O)C/C=C\[C@@H](C)[C@H](OC)COC(=O)CCC[C@@H]1C	none (no result: Luc counter, HPGD block, Lamin A splicing, HTT aggregate)
COc1cc(/C=C(\NC(C)=O)C(=O)Nc2ccc(NC(C)=O)cc2)ccc1OC(C)=O	ALDH1A1 inh 0.25µM (no result: HTT cytoprotect)
COc1cc(/C=C/C(=O)N2CCCc3ccccc32)cc(OC)c1OC	ALDH1A1 inh 14.1µM, Lamin A splicing inconclusive
Cc1ccc(/C=C2/C(=O)N(c3ccccc3)C(=S)N2C)o1	ALDH1A1 inh 4µM
Cc1ccccc1CNC(=O)c1ccccc1C(=O)O	HTT aggregate 0.0089µM (no result: HTT cytoprotect)
O=C(c1nn(Cc2ccccc2)c(=O)c2ccccc12)N1CCN(C/C=C/c2ccccc2)CC1	ALDH1A1 inh 13µM
O=C(CSc1n[nH]c(-c2cccs2)n1)NCc1ccc2c(c1)OCO2	HPGD block 12.6µM
COc1ccc(-c2nn3cnnc3s2)cc1OC	HPGD block inconclusive, ALDH1A1 inh inconclusive
Cn1c(=O)c2c(nc(NCc3ccc4c(c3)OCO4)n2Cc2ccccc2Cl)n(C)c1=O	ALDH1A1 inh inconclusive
CCCCc1cc(=O)oc2cc(O)cc(O)c12	ALDH1A1 inh inconclusive, HTT cytoprotect inconclusive (no result: HPGD block, Lamin A splicing)
COc1cccc(S(=O)(=O)NCc2ccc(C(=O)NCc3ccco3)cc2)c1	ALDH1A1 inh 14µM, HTT aggregate inconclusive
NNC(=O)c1cccc(COc2cccc(Br)c2)c1	ALDH1A1 inh 3.16µM
O=C(COC(=O)/C=C/c1ccc(Cl)cc1)Nc1ccc2c(c1)OCCO2	none
c1ccc(CCc2nn3c(Cn4nnc5ccccc54)nnc3s2)cc1	HPGD block 10µM, ALDH1A1 inh 3.55µM
O=C(CC(c1ccccc1)c1cc(Br)ccc1O)N1CCCC1 (configuration not stated)	none (no result: HPGD block, Lamin A splicing)
CCCn1c(O)c(N=NC(=O)c2ccco2)c2ccccc21	ALDH1A1 inh inconclusive, Lamin A splicing inconclusive
Cc1cc(O)c(C(C)C)cc1N=C1CSC(=O)N1	HPGD block 32µM, ALDH1A1 inh 13µM
Cc1cc(OCC(=O)Nc2ccc(S(=O)(=O)NC3=NCCCCC3)cc2)c(C(C)C)cc1Cl	Lamin A splicing inconclusive
Cc1ccc(-c2c(C(=O)N3CCOCC3)oc(=O)c3ccccc23)cc1	ALDH1A1 inh 1.6µM
CC(C)C(=O)Nc1ccccc1C(=O)OCC(=O)c1ccc2c(c1)OCCO2	none
CN1CCN(c2ccccc2NC(=O)Cc2cn(C)c3ccccc23)CC1	HTT aggregate 25µM
Cc1ccccc1Oc1ccc(-c2nc(N)nc(N)n2)cc1	HPGD block 25µM, ALDH1A1 inh inconclusive, Lamin A splicing inconclusive
O=C(Nc1cc(C(F)(F)F)ccc1N1CCOCC1)C1Cc2ccccc2CN1C(=O)c1ccco1 (configuration not stated)	HPGD block inconclusive, ALDH1A1 inh 22µM, HTT aggregate inconclusive
CCOC(=O)/C(C#N)=C1/C=CN(C)C=N1	HPGD block 25.1µM, ALDH1A1 inh 14.1µM
CC(SCc1ccccc1)C(=O)N/N=C/c1cccs1 (configuration not stated)	none
CCOCCCNC(=O)c1ccc(N2CCOCC2)c(NS(=O)(=O)c2ccc(OC)cc2)c1	ALDH1A1 inh 2.51µM (no result: HPGD block, Lamin A splicing)
Cc1ccc(CNC(=O)c2ccc(N3CCCC3=O)cc2)cc1	none
CC(Nc1ccccc1)c1cc(Cl)ccc1O (configuration not stated)	none
COC(=O)c1ccccc1NC1=C/C(=N\S(=O)(=O)c2cccs2)c2ccccc2C1=O	Luc counter inconclusive, HPGD block inconclusive, ALDH1A1 inh 3.16µM, Lamin A splicing inconclusive, HTT aggregate inconclusive
CCC(CC)c1nnc(NC(=O)c2c(-c3ccccc3)noc2C)s1	ALDH1A1 inh inconclusive
CCOC(=O)C1CCC(CN(Cc2ccccc2C)S(=O)(=O)c2ccc([N+](=O)[O-])cc2)CC1 (configuration not stated)	none (no result: HTT cytoprotect)
CCCNC(=O)c1ccccc1NC(=O)c1ccc(CSc2ccccc2)cc1	HPGD block inconclusive, ALDH1A1 inh inconclusive, Lamin A splicing inconclusive, HTT aggregate inconclusive
COc1ccc(NC(=O)/C(=C/c2ccc(OC(C)=O)c(OC)c2)NC(C)=O)cc1	ALDH1A1 inh 4µM
CCN(CC)S(=O)(=O)c1cc(NC(=O)C(C)N2CCc3ccccc32)ccc1C (configuration not stated)	ALDH1A1 inh inconclusive, Lamin A splicing inconclusive, HTT aggregate inconclusive (no result: HPGD block)
O=C(NCc1ccco1)NC1CCCCC1	none
CC[C@H](C)C(C(=O)N1CCN(C(=O)OC(C)(C)C)CC1)n1cc(C(Cc2ccc(O)cc2)NC(=O)OC(C)(C)C)nn1 (some centres not stated)	none (no result: Luc counter, HPGD block, Lamin A splicing)
O=C(O)c1c(Cl)c(Cl)c(Cl)c(Cl)c1-c1c2cc(I)c(=O)c(I)c-2oc2c(I)c(O)c(I)cc12	Luc counter 13µM, HPGD block 32µM, ALDH1A1 inh 32µM, Lamin A splicing inconclusive
Cc1c(C(=O)Nc2cccc3cccnc23)oc2ccccc12	HPGD block inconclusive
CN1CCN(c2nc3c(c(=O)n(C)c(=O)n3C)n2CC(N)=O)CC1	none (no result: Luc counter, HPGD block)
O=C(NCc1ccc(N2CCCC2=O)cc1)c1cn(CCc2ccccc2)nn1	none
COc1ccc2nc(SCC(=O)Nc3ccc(S(=O)(=O)Nc4onc(C)c4C)cc3)[nH]c2c1	HPGD block 18µM, ALDH1A1 inh inconclusive, HTT cytoprotect inconclusive
O=C(NC(=S)Nc1nc(-c2ccccc2)cs1)c1ccco1	ALDH1A1 inh 14µM, Lamin A splicing inconclusive (no result: HPGD block)
Cc1ccc(C(=O)c2cc([N+](=O)[O-])ccc2N2CC(C)OC(C)C2)cc1 (configuration not stated)	ALDH1A1 inh inconclusive, Lamin A splicing inconclusive
Cc1ccc(SCc2ccc(C(=O)Nc3ccccc3C(=O)NC(C)C)cc2)cc1	none (no result: Luc counter, HPGD block)
Cc1ccc(C(=O)N2CCSC2=S)cc1	none (no result: HPGD block)
COC(=O)c1ccccc1NC(=O)CSc1nnnn1C1CCCCC1	ALDH1A1 inh inconclusive
COc1ccc(OCC(=O)OCCN2C(=O)c3ccccc3C2=O)cc1	none
O=C(Nc1ccc(Cl)cc1)OCc1cc(-c2ccccc2Cl)on1	ALDH1A1 inh 4µM
C=CCN1C(=O)NC(c2ccccc2)(C(F)(F)F)S/C1=C(\C#N)c1nnc(N2CCOCC2)n1-c1ccccc1 (configuration not stated)	ALDH1A1 inh inconclusive
CCN(CC)c1ccc(NC(=O)c2cncc(Br)c2)cc1	HTT aggregate inconclusive
CC(=O)N(c1cccc(C)c1)C1SC(=O)N(c2ccccc2)C1=O (configuration not stated)	ALDH1A1 inh 8.9µM (no result: Luc counter, HPGD block)
CCCc1cc(=O)[nH]c(SCc2csc(-c3ccccc3)n2)n1	Lamin A splicing inconclusive, HTT aggregate inconclusive
CCCCn1c(SCC(=O)Nc2cc(C)on2)nnc1-c1cccnc1	none
O=[N+]([O-])c1ccc(CS(=O)Cc2ccccc2)cc1 (configuration not stated)	none (no result: Lamin A splicing, HTT aggregate)
